Consider seven molecules from PubChem BioAssay (EPA / NIEHS).

Each structure is given as a SMILES string. Active and inactive are the calls of the source. Rule for the calls: active = hit-call score of the fitted dose curve at least 0.9, where 1 is the maximum; inactive = score below 0.9.

Assay [1] in a line: APR_HepG2_P-H2AX_72hr: Apredica 72-hour HepG2 Assay for H2AX Phosphorylation (AID 2282916).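 Note: phospho-histone H2A.x immunostain intensity per cell marking DNA damage.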 Particulars: imaging, actives raise or lower the signal. In a few lines:
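Human hepatoma HepG2 cells are dosed across ten concentrations (0.39 to 200 uM, 0.5% v/v DMSO) and incubated 72 hr. Phospho-histone H2A.x is then detected by antibody staining alongside c-Jun and Hoechst, and quantified by automated fluorescence imaging.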

The nature of assay [2]: APR_HepG2_MitoMembPot_72hr: Apredica 72-hour HepG2 Assay for Mitochondrial Membrane Potential (AID 2282917). To be noted: imaging, actives raise or lower the signal. A digest of the protocol:
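Membrane potential read by MitoTracker Red CMXRos (250 nM, 30 min, pre-fixation) fluorescence imaging of HepG2 after 72 hr exposure. Ten concentrations, 0.39–200 uM, duplicate wells, 0.5% DMSO; fitted in both directions against DMSO baseline.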

Assay [3] in a line: APR_HepG2_MitoticArrest_72hr: Apredica 72-hour HepG2 Assay for Mitotic Arrest (AID 2282918). Particulars: high-content imaging, actives raise or lower the signal. In a few lines: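 HepG2 cells treated 72 h at 0.39–200 uM, 0.5% DMSO final; formaldehyde-fixed, stained with Hoechst 33342 and phospho-histone H3 antibody, imaged by high-content fluorescence; bidirectional fit versus DMSO.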

Assay [4] is described as follows: APR_HepG2_MicrotubuleCSK_72hr: Apredica 72-hour HepG2 Assay for Microtubule CSK Stabilty (AID 2282919). Particulars: HepG2 microtubule cytoskeleton, high-content imaging, actives raise or lower the signal. In a few lines:
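High-content imaging of alpha-tubulin staining in fixed HepG2 cells after 72 hr treatment with ten concentrations from 0.39 to 200 uM (0.5% DMSO). Fitting was bidirectional against DMSO; taxol served as positive control.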

A short description of assay [5]: APR_HepG2_P-H2AX_24hr: Apredica 24-hour HepG2 Assay for H2AX Phosphorylation (AID 2282920). To be noted: high-content imaging, actives raise or lower the signal. A digest of the protocol:
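HepG2 cells dosed 24 h at 0.39–200 uM (10 points, duplicate, 0.5% DMSO final). Formaldehyde-fixed and permeabilized, then immunostained for phospho-H2A.x with Hoechst. Fluorescence quantified by high-content imaging, fitted bidirectionally versus DMSO.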

Assay [6] is described as follows: APR_HepG2_StressKinase_72hr: Apredica 72-hour HepG2 Assay for Stress Kinase (AID 2282921). Particulars: HepG2 stress kinase (phospho-c-Jun) imaging, actives raise or lower the signal. In a few lines:
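After a 72 h compound treatment spanning 0.39 to 200 uM, formaldehyde-fixed cells are labelled for phosphorylated c-Jun and nuclei, imaged by automated fluorescence microscopy, and activity is fitted in both directions relative to DMSO controls.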

Assay [7] in a line: APR_HepG2_StressKinase_24hr: Apredica 24-hour HepG2 Assay for Stress Kinase (AID 2282922). Particulars: HepG2 stress kinase (phospho-c-Jun) imaging, actives raise or lower the signal. In a few lines:
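High-content imaging of phospho-c-Jun immunofluorescence in fixed, permeabilized HepG2 cells after 24 h dosing. Ten concentrations, 0.39 to 200 uM, run in duplicate at 0.5% v/v DMSO; gain or loss of signal versus DMSO.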

Assay [8] is described as follows: APR_HepG2_p53Act_72hr: Apredica 72-hour HepG2 Assay for p53 Activation (AID 2282923).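 Note: average cellular p53 protein immunofluorescence intensity in HepG2 cells.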 Particulars: high-content imaging, actives raise or lower the signal. In a few lines: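 Imaging-based endpoint: after 72 hr compound exposure (up to 200 uM, 0.5% DMSO), fixed and permeabilized monolayers were labelled with anti-p53 antibody and imaged; signal change in either direction was fitted relative to DMSO controls.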

A short description of assay [9]: APR_HepG2_MitoMass_72hr: Apredica 72-hour HepG2 Assay for Mitochondrial Mass (AID 2282924).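 Note: MitoTracker Red CMXRos stain intensity per cell imaged as mitochondrial mass.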 Particulars: high-content imaging, actives raise or lower the signal. In a few lines:
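Readout is imaged MitoTracker Red (250 nM, 30 min, pre-fixation) signal, fitted bidirectionally against DMSO baseline. Human HepG2 liver cells received compound 0.39–200 uM in duplicate for 72 hr, final DMSO 0.5%.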

A short description of assay [10]: APR_HepG2_NuclearSize_72hr: Apredica 72-hour HepG2 Assay for Nuclear Size (AID 2282925). Particulars: high-content imaging, actives raise or lower the signal. A digest of the protocol: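 Nuclear size was read by high-content imaging of Hoechst 33342 stain after formaldehyde fixation. Compounds ran 72 h on HepG2 at 0.39 to 200 uM, with final DMSO 0.5% v/v. Curves fitted both directions relative to DMSO control.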

Assay [11] in a line: ATG_CRE_CIS: Attagene CIS-FACTORIAL HepG2 Assay for human cAMP Responsive Element (CRE) binding protein 3 (AID 2282926). To be noted: HepG2 CRE cis-reporter, Attagene multiplexed mRNA; actives raise or lower the signal. In a few lines: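 Induced reporter mRNA from a CRE cis element, measured in HepG2 among many multiplexed units at 24 h. Detection used RT-PCR plus capillary electrophoresis of fluorescent fragments; DMSO served as negative control.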

Assay [12] concerns the target CCAAT/enhancer-binding protein beta (Homo sapiens) (UniProt P17676). Put plainly: ATG_C_EBP_CIS: Attagene CIS-FACTORIAL HepG2 Assay for human CCAAT/Enhancer Binding Protein (C/EBP) beta (AID 2282927). Particulars: HepG2 Attagene cis-factorial transcription factor reporter; actives raise or lower the signal. In a few lines: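 Endogenous transcription factor activity in human liver HepG2 cells is inferred from induction of a CEBPB-linked reporter mRNA. Exposure lasts 24 h; activity is fitted in both directions relative to DMSO.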

Assay [13] can be described thus: ATG_CMV_CIS: Attagene CIS-FACTORIAL HepG2 Assay for human CMV (Internal Marker) (AID 2282928).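 Note: endpoint acts as a background internal control marker rather than a target.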 To be noted: HepG2 CMV promoter reporter, transcription factor profiling; actives raise or lower the signal. In a few lines: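 Bidirectional fits against DMSO are applied to reporter mRNA, read by RT-PCR with capillary electrophoresis, from HepG2 cells exposed 24 h. The endpoint serves as an internal CMV background marker within the cis-factorial reporter panel.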

Assay [14] is described as follows: ATG_DR4_LXR_CIS: Attagene CIS-FACTORIAL HepG2 Assay for human Liver X Receptor (LXR), DR4 submotif (AID 2282929). To be noted: HepG2 Attagene DR4 cis-reporter, mRNA transcription; actives raise or lower the signal. A digest of the protocol: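 Transiently transfected HepG2 liver cells; cis-regulated reporters; 24 h dosing. RT-PCR plus CE read-out of reporter mRNA. DMSO baseline, bidirectional curve fitting.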

Assay [15] has as its target Aryl hydrocarbon receptor (Homo sapiens) (UniProt P35869). Put plainly: ATG_Ahr_CIS: Attagene CIS-FACTORIAL HepG2 Assay for human Aryl Hydrocarbon Receptor (Ahr) (AID 2282930). Particulars: HepG2 AhR cis-factorial reporter transcription; actives raise or lower the signal. A digest of the protocol:
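Transient MRTU transfection of HepG2 → 24 h compound exposure → total RNA, oligo(dT) RT → PCR, 6-FAM extension, HpaI cut → CE fluorescence. DMSO = baseline; bidirectional curve fit.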

A short description of assay [16]: ATG_AP_2_CIS: Attagene CIS-FACTORIAL HepG2 Assay for human Activator Protein 2 (AP-2) (AID 2282932). To be noted: HepG2 AP-2 cis-reporter, Attagene transcription factor profiling; actives raise or lower the signal. In a few lines:
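Endogenous transcription factor activity is reported through transfected multiplex reporter constructs in HepG2, after 24 h of compound exposure. Transcripts were quantified by RT-PCR and capillary electrophoresis of fluorescent fragments. Bidirectional fit against DMSO.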

Assay [17] is described as follows: ATG_BRE_CIS: Attagene CIS-FACTORIAL HepG2 Assay for human Bone Morphogenetic Protein (BMP) Response Element (BRE) (AID 2282933). To be noted: HepG2 BMP response element reporter, Attagene transcription factor profiling; actives raise or lower the signal. In a few lines:
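HepG2 cells transiently transfected with CIS reporter units (endogenous TF activity, BMP response element), dosed 24 h. Reporter mRNA quantified by RT-PCR, fluorescent labelling and capillary electrophoresis; bidirectional fit vs DMSO baseline.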

The target of assay [18] is Transcription factor E2F1 (Homo sapiens) (UniProt Q01094). Put plainly: ATG_E2F_CIS: Attagene CIS-FACTORIAL HepG2 Assay for human E2F Transcription Factor 1 (AID 2282935). Particulars: HepG2 Attagene cis-reporter, E2F reporter RNA transcripts; actives raise or lower the signal. In a few lines:
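Gain or loss of reporter transcript, fitted against DMSO, reflects E2F1-driven transcription. Transiently transfected HepG2 dosed 24 h before RNA isolation. Quantified by fluorescent RT-PCR products separated by capillary electrophoresis.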

The nature of assay [19]: ATG_AP_1_CIS: Attagene CIS-FACTORIAL HepG2 Assay for human Activator Protein 1 (AP-1) (AID 2282931). To be noted: HepG2 Attagene cis-factorial AP-1 reporter mRNA; actives raise or lower the signal. In a few lines: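 We transfected HepG2 cells transiently with a set of cis-regulated reporter transcription units, dosed them for 24 h, and quantified reporter mRNA via RT-PCR and capillary electrophoresis, scoring gain or loss of signal relative to DMSO.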

For assay [20], the target named is Retinoic acid receptor alpha (Homo sapiens) (UniProt P10276). Put plainly: ATG_DR5_RAR_CIS: Attagene CIS-FACTORIAL HepG2 Assay for human Retinoic Acid Receptor Alpha (RARE), DR5 submotif (AID 2282934). To be noted: HepG2 Attagene cis-factorial RARE DR5 reporter, mRNA; actives raise or lower the signal. A digest of the protocol:
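Transient MRTU transfection of HepG2; 24 h compound treatment; TriZol RNA, oligo(dT) RT, PCR, FAM labelling, capillary electrophoresis. Bidirectional fit vs DMSO. Endogenous TF activity at DR5 RARE.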

CCAAT/enhancer-binding protein beta (Homo sapiens), sequence (P17676 whole entry, looked up): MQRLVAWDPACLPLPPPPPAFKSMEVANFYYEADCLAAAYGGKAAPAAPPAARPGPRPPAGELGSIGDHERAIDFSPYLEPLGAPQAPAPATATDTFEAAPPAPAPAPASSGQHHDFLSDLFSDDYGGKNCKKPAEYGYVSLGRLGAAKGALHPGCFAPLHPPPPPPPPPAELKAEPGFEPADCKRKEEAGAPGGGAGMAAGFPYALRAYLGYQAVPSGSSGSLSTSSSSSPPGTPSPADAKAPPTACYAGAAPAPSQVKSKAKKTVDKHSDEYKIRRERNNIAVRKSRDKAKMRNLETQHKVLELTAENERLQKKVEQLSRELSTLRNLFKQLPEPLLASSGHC
Aryl hydrocarbon receptor (Homo sapiens), sequence (P35869 whole entry, looked up): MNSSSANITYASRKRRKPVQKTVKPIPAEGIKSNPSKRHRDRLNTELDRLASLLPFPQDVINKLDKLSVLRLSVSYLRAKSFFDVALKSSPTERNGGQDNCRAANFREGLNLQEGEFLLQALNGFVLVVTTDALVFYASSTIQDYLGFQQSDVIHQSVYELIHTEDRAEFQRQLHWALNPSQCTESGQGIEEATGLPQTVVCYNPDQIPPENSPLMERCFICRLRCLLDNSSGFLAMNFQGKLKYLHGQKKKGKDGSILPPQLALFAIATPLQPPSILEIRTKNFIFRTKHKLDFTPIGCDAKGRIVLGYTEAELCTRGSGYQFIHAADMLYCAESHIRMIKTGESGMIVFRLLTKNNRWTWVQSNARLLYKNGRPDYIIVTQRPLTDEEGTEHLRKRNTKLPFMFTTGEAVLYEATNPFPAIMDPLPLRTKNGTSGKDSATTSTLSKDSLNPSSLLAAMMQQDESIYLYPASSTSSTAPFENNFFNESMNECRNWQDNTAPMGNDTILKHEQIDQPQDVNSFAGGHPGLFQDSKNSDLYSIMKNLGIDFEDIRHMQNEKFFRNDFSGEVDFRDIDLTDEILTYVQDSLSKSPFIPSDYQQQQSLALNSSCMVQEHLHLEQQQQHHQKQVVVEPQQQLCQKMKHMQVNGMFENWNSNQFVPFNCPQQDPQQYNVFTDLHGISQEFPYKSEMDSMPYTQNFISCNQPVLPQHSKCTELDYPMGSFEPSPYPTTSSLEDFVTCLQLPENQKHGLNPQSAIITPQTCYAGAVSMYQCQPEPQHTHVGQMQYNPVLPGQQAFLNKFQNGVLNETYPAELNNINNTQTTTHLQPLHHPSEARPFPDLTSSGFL
Transcription factor E2F1 (Homo sapiens), sequence (Q01094 whole entry, looked up): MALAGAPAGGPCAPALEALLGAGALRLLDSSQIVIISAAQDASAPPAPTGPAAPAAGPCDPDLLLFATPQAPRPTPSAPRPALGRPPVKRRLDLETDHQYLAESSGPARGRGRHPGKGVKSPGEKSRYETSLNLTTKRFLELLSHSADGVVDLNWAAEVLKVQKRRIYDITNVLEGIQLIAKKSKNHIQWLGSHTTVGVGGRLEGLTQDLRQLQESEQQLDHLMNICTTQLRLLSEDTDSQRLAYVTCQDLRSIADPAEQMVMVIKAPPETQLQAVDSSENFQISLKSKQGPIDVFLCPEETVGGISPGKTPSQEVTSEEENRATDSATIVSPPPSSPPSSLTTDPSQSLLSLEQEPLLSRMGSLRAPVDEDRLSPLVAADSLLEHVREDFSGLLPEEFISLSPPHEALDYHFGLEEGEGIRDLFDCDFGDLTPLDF
Retinoic acid receptor alpha (Homo sapiens), sequence (P10276 whole entry, looked up): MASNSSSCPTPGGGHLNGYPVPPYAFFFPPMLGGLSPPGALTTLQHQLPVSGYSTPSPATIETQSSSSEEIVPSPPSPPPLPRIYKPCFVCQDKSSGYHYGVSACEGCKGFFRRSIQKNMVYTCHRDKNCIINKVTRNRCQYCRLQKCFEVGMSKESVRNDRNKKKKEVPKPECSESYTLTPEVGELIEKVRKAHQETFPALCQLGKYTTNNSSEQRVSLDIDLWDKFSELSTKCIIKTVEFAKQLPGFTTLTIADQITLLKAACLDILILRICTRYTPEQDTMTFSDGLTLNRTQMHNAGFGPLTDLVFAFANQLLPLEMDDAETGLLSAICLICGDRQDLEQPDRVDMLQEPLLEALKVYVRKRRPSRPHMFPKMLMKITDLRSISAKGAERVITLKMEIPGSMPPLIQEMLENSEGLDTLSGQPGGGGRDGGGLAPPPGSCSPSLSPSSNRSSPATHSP

Regarding `CCNc1nc(Cl)nc(NC(C)(C)C#N)n1`, the molecule was called inactive in assay [1], in assay [2], in [3], in assay [4], in assay [5] and in [6]. Further, the result in assay [7], in assay [8], in assay [9], in assay [10], in [11] and in [12] was inactive. In addition, the call in assay [13], in assay [14], in [15], in assay [16], in assay [17] and in [18] was inactive.
For `CC(Oc1cccc(Cl)c1)C(=O)O` (stereo not drawn), the outcome in [1], in [2], in assay [3], in assay [4], in assay [5] and in assay [6] was inactive. Further, the molecule was classed as inactive in assay [7], in [8], in [9], in assay [10], in [11] and in assay [12]. In addition, the outcome in assay [13], in assay [15], in [19], in assay [16], in [17] and in [20] was inactive. In addition, the molecule was called inactive in [18].
Regarding `CCCCOC(=O)c1ccccc1C(=O)O`, the molecule was classed as inactive in assay [1], in assay [2], in [3], in assay [4], in [5] and in assay [6]. In addition, the molecule was called inactive in assay [7], in [8], in assay [9], in assay [10], in assay [11] and in assay [12]. The result in assay [13], in assay [15], in [19], in assay [16], in assay [17] and in assay [20] was inactive. Further, in assay [18], the result was inactive.
As to `C[Si](Cn1cncn1)(c1ccc(F)cc1)c1ccc(F)cc1`, the molecule was called inactive in [1], in assay [2], in assay [3], in [4], in [5] and in assay [6]. For the same molecule, the molecule was called inactive in [7], in [8], in assay [9], in assay [10], in assay [11] and in assay [12]. Moreover, the result in assay [13], in assay [15], in assay [16] and in [18] was inactive. Further, the AC50 – broadly, the midpoint of the concentration-response curve, whichever way the signal moves – was 48.7 µM (active) in assay [14], 50 µM (active) in assay [19] and 39.1 µM (active) in [17].
Regarding `CNC(=O)ON=C(SC)C(=O)N(C)C`, the result in assay [1], in assay [2], in assay [3], in assay [4], in assay [5] and in assay [6] was inactive. The call in assay [7], in assay [8], in [10], in assay [12], in assay [13] and in [14] was inactive. Moreover, the molecule was classed as inactive in [15], in assay [16], in [17], in assay [20] and in assay [18]. The AC50 was 87.8 µM (active) in [9], 17.4 µM (active) in assay [11] and 50 µM (active) in assay [19].
Take `CC1(C(=O)Nc2ccc(O)c(Cl)c2Cl)CCCCC1`: the molecule was classed as inactive in [1], in [2], in assay [3], in assay [5], in assay [6] and in [7]. The result in [8], in [9], in assay [10], in assay [12], in assay [13] and in assay [14] was inactive. Besides, the outcome in assay [15], in assay [16] and in assay [18] was inactive. Besides, the AC50 is 91.7 µM (active) in assay [4], 10 µM (active) in assay [11], 30 µM (active) in assay [19] and 39.3 µM (active) in [17].
`Cc1nn(-c2cc(NS(C)(=O)=O)c(Cl)cc2Cl)c(=O)n1C(F)F`: the outcome in assay [1], in [2], in assay [3], in assay [4], in assay [5] and in assay [6] was inactive. Further, the outcome in assay [7], in assay [8], in assay [9], in assay [10], in assay [11] and in [12] was inactive. Moreover, the molecule was classed as inactive in [13], in assay [14], in [15], in assay [19], in [16] and in [17]. In addition, in assay [18], the result was inactive.
